Here are results for two molecules from ChEMBL document CHEMBL3988442, “University of Dundee, Small-Polar-MMV Screening Library” (2021).

For some assays here: Measured potencies and affinities stand elsewhere.

Holding throughout (parameters): scale not given: direction of the effect not stated beside the values
In test [1] the target is Protein translocase subunit SecA (Escherichia coli (strain K12)) (UniProt P10408). In words: Assay to Identify E. coli SecA ATPase Inhibitors. The test is classed as functional. The settings on record: 30 µM.
Test [2] addresses T1, Ubiquitin-activating enzyme e1, putative (Leishmania donovani (strain BPK282A1)) (UniProt E9BSI1).
T1 sequence (whole entry): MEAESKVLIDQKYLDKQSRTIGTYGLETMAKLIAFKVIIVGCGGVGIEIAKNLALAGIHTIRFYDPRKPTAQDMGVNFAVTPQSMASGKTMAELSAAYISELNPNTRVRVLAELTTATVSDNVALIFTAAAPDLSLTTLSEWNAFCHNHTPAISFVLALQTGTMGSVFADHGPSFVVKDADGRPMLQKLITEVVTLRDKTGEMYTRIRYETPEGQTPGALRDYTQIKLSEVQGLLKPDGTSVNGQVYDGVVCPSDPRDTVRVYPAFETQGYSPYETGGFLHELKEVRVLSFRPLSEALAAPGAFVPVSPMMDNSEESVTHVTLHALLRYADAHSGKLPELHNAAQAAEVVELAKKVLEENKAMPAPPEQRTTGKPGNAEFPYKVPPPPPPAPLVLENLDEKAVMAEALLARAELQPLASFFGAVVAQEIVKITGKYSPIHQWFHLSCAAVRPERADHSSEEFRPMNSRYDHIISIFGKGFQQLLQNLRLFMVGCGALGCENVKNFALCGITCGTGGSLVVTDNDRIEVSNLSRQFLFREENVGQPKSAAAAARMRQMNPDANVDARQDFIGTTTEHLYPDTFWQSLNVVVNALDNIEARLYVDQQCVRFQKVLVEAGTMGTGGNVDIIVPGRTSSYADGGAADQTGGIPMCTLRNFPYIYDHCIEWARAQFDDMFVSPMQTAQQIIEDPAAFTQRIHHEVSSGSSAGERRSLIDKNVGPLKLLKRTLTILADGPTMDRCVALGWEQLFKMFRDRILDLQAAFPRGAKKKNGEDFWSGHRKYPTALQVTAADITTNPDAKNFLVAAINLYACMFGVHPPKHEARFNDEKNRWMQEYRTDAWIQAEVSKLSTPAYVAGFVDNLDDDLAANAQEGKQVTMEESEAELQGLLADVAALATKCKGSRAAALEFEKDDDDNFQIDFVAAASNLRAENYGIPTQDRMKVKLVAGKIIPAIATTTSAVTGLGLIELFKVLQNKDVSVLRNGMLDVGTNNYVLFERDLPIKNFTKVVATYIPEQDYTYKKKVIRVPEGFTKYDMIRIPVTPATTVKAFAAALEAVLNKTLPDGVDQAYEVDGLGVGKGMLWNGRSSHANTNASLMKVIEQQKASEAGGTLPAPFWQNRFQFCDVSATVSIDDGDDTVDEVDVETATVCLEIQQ
In words: Leishmania donovani Ubiquitin Activating Enzyme (LdE1). The test is classed as functional. As to conditions: 30 µM.

For test [3], the target named is T2, Aspartate--tRNA(Asp/Asn) ligase (Mycobacterium tuberculosis (strain ATCC 25618 / H37Rv)) (UniProt P9WFW3). Further: in the data most compounds retested in dose-response had high values.
T2 sequence (whole entry): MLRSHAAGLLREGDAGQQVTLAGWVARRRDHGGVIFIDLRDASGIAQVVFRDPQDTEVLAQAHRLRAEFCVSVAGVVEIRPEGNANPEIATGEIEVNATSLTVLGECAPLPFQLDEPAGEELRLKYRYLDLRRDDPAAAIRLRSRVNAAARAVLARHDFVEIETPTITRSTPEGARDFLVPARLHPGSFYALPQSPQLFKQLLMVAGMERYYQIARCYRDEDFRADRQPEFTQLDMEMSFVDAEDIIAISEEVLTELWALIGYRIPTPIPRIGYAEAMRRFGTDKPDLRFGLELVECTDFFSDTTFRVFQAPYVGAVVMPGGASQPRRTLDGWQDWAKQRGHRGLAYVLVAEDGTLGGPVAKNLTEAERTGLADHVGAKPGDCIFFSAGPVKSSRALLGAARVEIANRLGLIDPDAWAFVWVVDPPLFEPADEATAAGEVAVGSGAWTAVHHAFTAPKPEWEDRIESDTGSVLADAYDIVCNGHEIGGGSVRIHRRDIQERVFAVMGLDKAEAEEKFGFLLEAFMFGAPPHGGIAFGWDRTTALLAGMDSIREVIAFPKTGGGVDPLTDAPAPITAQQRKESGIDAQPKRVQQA
In words: Assay for Asp RNA synthetase-1 from Mycobacterium tuberculosis. As to conditions: 30 µM. Format: functional.

For test [4], the target named is AMP-activated protein kinase, AMPK (Homo sapiens) (UniProt P54646+O43741+P54619+Q9UGJ0+Q9Y478+Q13131+Q9UGI9). In words: AMP-dependent Kinase enzyme assay. An in vitro enzyme assay that detects ADP turnover that is directly proportional to AMPK activity. This uses naive AMPK that is activated during the assay with MK-8722. Format: functional. The settings on record: 30 µM.

For test [5], the target named is Sialic acid-binding Ig-like lectin 9 (Homo sapiens) (UniProt Q9Y336). Description: Hs-Siglec9 ALPHAscreen SOP 20170721. As to conditions: 10 µM.
For test [6], the system named is Trypanosoma cruzi. Description: Trypanosoma cruzi phosphomannomutase and mannose-1-phosphate guanylyltransferase assay. The test is classed as functional. The settings on record: 10 µM.
Test [7] has as its target T3, Arginase-2, mitochondrial (Homo sapiens) (UniProt P78540).
T3 sequence (whole entry): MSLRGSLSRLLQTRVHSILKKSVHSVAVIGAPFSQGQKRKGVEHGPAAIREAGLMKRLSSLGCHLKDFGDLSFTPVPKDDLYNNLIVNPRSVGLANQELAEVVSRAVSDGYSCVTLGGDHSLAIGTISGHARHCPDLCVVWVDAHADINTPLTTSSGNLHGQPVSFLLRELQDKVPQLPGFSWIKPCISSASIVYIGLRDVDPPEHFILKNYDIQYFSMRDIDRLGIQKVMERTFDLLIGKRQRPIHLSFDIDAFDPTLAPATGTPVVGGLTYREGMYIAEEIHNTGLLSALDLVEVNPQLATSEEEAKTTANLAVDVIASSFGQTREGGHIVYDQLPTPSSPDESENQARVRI
Description: in vitro enzyme assay to detect the production of urea directly proportional to the activity of Arginase II. Further: in the data most compounds retested in dose-response had high values. Format: functional. As to conditions: 33.3 µM.

Test [8] addresses T4, Proteasome subunit beta (Trypanosoma cruzi) (UniProt O96673).
T4 sequence (whole entry): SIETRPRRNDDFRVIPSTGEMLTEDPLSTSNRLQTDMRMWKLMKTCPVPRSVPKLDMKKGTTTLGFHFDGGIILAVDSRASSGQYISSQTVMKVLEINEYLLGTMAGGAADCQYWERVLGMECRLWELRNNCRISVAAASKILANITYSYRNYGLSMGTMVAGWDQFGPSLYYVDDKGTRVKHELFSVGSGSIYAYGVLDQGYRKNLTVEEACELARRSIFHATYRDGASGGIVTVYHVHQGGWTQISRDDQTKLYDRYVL
In words: Trypanosoma cruzi proteasome chymotrypsin-like activity (TcProtChymo) assay. Further: in the data most compounds retested in dose-response had high values. As to conditions: 9.37 µM. Format: functional.

For test [9], the species on record is Homo sapiens. In words: To identify inhibition of the IFN signalling (Jak-Stat) pathway via expression of an eGFP reporter gene under the control of an IFN-stimulated response element (ISRE) containing MxA promoter. The test is classed as functional. As to conditions: 30 µM. Background: A reporter such as luciferase makes a cellular process visible.
Test [10] has as its target Shiga toxin 2 (Escherichia coli O157:H7) (UniProt P09385+P09386). In words: E. coli 0.157:H7 Shiga Toxin SOP - stx2 screening assay. Format: functional. The settings on record: 30 µM.
Test [11] addresses T5, Tyrosyl-tRNA synthetase, putative (Trypanosoma cruzi (strain CL Brener)) (UniProt Q4DSP6).
T5 sequence (whole entry): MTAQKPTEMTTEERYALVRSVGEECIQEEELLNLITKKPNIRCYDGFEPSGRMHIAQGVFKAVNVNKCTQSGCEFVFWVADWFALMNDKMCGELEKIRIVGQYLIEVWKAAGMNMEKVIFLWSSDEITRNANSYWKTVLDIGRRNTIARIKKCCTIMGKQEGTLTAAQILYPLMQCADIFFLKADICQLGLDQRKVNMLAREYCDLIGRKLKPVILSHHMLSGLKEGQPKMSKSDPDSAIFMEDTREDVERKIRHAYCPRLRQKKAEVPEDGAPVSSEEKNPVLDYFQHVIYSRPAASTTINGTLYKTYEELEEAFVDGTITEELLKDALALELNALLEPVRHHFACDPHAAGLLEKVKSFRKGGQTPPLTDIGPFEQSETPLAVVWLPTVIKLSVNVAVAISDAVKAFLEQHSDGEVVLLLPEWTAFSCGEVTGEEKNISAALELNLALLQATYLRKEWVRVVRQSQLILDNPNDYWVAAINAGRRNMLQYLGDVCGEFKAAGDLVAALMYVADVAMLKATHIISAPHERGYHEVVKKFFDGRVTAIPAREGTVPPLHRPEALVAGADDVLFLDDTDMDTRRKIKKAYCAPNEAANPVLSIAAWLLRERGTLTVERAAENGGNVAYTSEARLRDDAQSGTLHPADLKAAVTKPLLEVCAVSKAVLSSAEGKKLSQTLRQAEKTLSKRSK
Description: Trypanosoma cruzi tyrosyl tRNA synthetase (TcYRS) _High Tyrosine SOP. Further: in the data most compounds retested in dose-response had high values. Format: functional. The settings on record: 30 µM.

Test [12] deals with T5, Tyrosyl-tRNA synthetase, putative (Trypanosoma cruzi (strain CL Brener)). Description: Trypanosoma cruzi tyrosyl tRNA synthetase (TcYRS) SOP. Format: functional. As to conditions: 30 µM.
Test [13] addresses Chromo domain-containing protein 1 (Saccharomyces cerevisiae (strain ATCC 204508 / S288c) (Baker's yeast)) (UniProt P32657). In words: ScCHD-1 Enzyme Inhibition Assay. Further: in the data most compounds retested in dose-response had high values. As to conditions: 30 µM. Format: functional.

Chain of Protein translocase subunit SecA (Escherichia coli (strain K12)) (P10408 whole entry): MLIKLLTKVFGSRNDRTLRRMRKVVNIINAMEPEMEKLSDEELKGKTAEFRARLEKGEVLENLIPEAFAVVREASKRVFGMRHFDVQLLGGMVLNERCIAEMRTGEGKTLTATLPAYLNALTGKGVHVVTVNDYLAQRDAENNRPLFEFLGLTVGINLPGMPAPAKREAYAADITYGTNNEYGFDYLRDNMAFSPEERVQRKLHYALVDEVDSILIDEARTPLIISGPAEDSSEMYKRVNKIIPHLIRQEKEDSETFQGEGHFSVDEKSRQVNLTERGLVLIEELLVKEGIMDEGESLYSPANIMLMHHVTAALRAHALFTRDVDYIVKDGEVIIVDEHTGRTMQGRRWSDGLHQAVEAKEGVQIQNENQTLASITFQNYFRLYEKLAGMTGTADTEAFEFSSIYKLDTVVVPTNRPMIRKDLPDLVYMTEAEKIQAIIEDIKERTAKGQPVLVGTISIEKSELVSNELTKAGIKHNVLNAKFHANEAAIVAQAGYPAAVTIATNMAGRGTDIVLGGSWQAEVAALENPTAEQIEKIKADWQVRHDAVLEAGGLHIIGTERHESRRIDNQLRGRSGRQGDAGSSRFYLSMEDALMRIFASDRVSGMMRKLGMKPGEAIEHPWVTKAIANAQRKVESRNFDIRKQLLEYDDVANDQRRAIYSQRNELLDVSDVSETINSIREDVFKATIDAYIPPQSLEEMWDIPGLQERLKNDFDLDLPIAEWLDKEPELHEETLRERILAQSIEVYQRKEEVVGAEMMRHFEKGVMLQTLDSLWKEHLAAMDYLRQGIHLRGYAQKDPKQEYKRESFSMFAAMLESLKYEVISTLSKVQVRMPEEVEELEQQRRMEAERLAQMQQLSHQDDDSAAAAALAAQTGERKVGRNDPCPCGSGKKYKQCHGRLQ
Chain of Sialic acid-binding Ig-like lectin 9 (Homo sapiens) (Q9Y336 whole entry): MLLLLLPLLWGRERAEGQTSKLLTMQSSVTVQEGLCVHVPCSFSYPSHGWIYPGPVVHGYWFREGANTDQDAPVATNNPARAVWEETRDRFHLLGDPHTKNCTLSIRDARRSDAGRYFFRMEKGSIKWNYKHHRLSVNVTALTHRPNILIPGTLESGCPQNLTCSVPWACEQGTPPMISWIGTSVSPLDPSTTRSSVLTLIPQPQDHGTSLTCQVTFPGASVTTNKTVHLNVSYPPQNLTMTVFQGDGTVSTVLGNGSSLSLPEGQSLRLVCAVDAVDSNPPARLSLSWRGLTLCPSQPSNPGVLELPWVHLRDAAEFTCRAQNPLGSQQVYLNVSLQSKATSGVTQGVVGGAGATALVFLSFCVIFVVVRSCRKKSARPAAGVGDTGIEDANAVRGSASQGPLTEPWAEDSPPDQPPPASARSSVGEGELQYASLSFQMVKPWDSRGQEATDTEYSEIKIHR
Chain of Chromo domain-containing protein 1 (Saccharomyces cerevisiae (strain ATCC 204508 / S288c) (Baker's yeast)) (P32657 whole entry, the tested form may be a part): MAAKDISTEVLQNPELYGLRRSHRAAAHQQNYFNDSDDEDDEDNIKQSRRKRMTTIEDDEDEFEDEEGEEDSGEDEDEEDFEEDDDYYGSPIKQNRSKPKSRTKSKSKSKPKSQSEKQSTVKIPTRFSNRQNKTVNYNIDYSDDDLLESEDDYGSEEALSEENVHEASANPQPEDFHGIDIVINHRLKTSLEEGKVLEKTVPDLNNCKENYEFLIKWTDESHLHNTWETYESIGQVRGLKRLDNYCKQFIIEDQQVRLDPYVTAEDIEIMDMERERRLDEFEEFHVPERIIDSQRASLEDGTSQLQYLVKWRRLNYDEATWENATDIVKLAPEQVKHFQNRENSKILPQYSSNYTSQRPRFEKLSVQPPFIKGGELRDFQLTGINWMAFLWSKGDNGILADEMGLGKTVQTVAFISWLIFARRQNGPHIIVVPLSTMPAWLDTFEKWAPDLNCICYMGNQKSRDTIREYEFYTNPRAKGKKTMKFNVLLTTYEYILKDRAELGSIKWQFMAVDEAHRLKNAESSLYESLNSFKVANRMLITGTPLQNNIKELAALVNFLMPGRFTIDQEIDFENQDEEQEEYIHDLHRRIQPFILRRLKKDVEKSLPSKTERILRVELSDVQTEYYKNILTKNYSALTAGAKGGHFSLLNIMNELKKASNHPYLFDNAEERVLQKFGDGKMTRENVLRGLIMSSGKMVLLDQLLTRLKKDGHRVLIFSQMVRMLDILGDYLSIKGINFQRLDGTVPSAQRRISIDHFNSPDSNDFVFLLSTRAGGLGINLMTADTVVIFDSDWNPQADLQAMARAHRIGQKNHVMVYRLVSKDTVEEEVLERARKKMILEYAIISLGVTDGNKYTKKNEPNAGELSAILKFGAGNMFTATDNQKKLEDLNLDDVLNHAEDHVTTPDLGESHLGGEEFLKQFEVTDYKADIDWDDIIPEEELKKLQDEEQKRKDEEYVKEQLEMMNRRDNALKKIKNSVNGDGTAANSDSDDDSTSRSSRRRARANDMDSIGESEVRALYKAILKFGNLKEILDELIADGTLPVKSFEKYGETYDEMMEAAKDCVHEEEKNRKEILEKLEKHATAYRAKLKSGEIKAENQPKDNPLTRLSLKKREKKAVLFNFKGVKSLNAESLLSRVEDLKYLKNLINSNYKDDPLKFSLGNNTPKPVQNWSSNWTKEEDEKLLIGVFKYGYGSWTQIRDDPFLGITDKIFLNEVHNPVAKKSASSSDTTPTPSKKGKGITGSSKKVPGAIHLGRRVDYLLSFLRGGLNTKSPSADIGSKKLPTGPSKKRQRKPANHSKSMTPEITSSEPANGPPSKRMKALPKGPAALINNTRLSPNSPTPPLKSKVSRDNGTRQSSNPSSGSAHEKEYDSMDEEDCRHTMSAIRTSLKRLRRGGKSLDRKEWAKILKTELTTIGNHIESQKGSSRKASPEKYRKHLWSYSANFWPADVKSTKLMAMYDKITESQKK

Consider `CC(C)N1CCC2(CCN(C(=O)c3cccnc3)CC2)C1`, for which the Percent Effect was 1.13% in test [1]; 10.8% in test [2]; 1.7% in [3]; 4.26% in test [4]; -12.5% in test [5]; -9.68% in [6]. Also, the Percent Effect in test [7] is 8.6%; in test [8], 20.9%; in [9], -1.74%; in [10], -5.59%; in [11] it was -24.9%; in [12], 10.3%. In addition, the Percent Effect in test [13] is -2.2%.

For `O=C(c1ccc2c(c1)COC2)N1CCC(Nc2ccccc2)CC1`, the Percent Effect in [1] is -4.95%; in [2], 7.79%; in test [3], -0.152%; in test [4], 5.07%; in test [5], 13.2%; in test [6] it was 5.06%. Further, the Percent Effect in [7] is 1.78%; in test [8], -4.05%; in [9], 25%; in test [10], 1.98%; in test [11] it was 6.8%; in test [12] it was 24.4%. Further, the Percent Effect in test [13] is -6.83%.
